From PubChem BioAssay (EPA / NIEHS)
Inconclusive results are not listed. Activity calls are given as the source filed them. Rule for the calls: active = hit-call score of the fitted dose curve at least 0.9, where 1 is the maximum; inconclusive = response in the unintended direction; inactive = score below 0.9.

Target: human Sirtuin 1 (SIRT1), SIRT1 (gene 23411) (UniProt Q96EB6)
Experiment: NVS_ENZ_hSIRT1: NovaScreen (NVS) Enzymatic Assay for human Sirtuin 1 (SIRT1) (AID 2283219)
Protocol: NVS_ENZ_hSIRT1 is a biochemical, single-readout assay that uses extracted gene-proteins in a cell-free assay. Measurements were taken 1 hour after chemical dosing in a 384-well plate.NVS_ENZ_hSIRT1 is one of one assay component(s) measured or calculated from the NVS_ENZ_hSIRT1 assay. It is designed to make measurements of enzyme activity, a form of enzyme reporter, as detected with fluorescence intensity signals by Fluorescence and electrophoretic mobility shift technology.Data from the assay component NVS_ENZ_hSIRT1 was analyzed into 1 assay endpoint. This assay endpoint, NVS_ENZ_hSIRT1, was analyzed in the positive analysis fitting direction relative to DMSO as the negative control and baseline of activity. Using a type of enzyme reporter, loss-of-signal activity can be used to understand changes in the enzymatic activity as they relate to the gene SIRT1. Furthermore, this assay endpoint can be referred to as a primary readout, because this assay has produced multiple assay endpoints where this one serves a enzymatic activity function. To generalize the intended target to other relatable targets, this assay endpoint is annotated to the hydrolase intended target family, where the subfamily is protein deacetylase.
Binding assays used specific radioligands (tritiated, iodinated) with non-radioactive competitive displacement ligands in agonist or antagonist protocols (as indicated) and various reference compounds and inhibitors to titrate specific binding to receptors and transporters. Most enzyme assays (CYPs, kinases, phosphatases, proteases, HDACs) used recombinant protein and specific substrates (fluorescence mostly, some colorimetric and radioactive) and inhibitors, followed by a biochemical separation of substrate and product. All assays for the biochemical HTS were initially run in duplicate at a single concentration (10 uM for CYP450 assays and 25 uM for all others). Assay-chemical combinations meeting a pre-defined threshold (e.g., 30% inhibition and other criteria defined below) were then run in singleton concentration-response format with maximum concentration of 20 uM for CYPs and 50 uM for all others. Each assay was run with positive and negative controls, and concurrent controls on every plate. The follow-up (secondary) screen tested active chemical-pairs in concentration series, as well as a few additional assays not tested in the primary screen, some selected negative inactives, and several cases re-run in the concentration series for confirmatory purposes.

Chain of human Sirtuin 1 (SIRT1), SIRT1 (gene 23411) (Q96EB6 whole entry, looked up): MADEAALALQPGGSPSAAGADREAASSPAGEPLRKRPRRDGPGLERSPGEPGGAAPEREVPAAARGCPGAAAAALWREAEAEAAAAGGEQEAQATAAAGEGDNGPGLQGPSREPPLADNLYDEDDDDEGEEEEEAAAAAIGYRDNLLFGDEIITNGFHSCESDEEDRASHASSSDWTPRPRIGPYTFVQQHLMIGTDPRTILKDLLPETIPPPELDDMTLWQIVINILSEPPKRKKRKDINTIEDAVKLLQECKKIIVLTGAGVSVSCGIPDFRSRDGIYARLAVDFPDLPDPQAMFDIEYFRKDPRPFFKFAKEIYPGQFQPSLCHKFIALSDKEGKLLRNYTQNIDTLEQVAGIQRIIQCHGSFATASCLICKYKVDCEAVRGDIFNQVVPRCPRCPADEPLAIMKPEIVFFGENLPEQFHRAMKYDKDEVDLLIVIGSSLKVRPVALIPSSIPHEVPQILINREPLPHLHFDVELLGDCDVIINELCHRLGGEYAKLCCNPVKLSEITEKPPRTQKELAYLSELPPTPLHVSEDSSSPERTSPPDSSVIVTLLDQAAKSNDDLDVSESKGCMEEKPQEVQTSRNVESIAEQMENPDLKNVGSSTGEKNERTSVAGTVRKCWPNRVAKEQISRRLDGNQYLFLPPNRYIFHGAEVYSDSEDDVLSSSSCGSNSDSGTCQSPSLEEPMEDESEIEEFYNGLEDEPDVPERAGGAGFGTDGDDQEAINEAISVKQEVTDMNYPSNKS

Row | Compound | outcome
1 | NC(N)=O | inactive
2 | NNC(=O)c1ccncc1 | inactive
3 | O=c1[nH]cnc2c1ncn2[C@H]1CC[C@@H](CO)O1 | inactive
4 | CCN(CC)C(=S)SSC(=S)N(CC)CC | inactive
5 | CCCC(CCC)C(=O)O | inactive
6 | CC(=O)c1ccccc1 | inactive
7 | CCCCCCOC(=O)CC(CC(=O)OCCCCCC)(OC(=O)CCC)C(=O)OCCCCCC | inactive
8 | COCc1nnc(-c2ccc[n+]([O-])c2)n1-c1c(Cl)c(Cl)cc2[nH]c(=O)c(=O)[nH]c12 | inactive
9 | CCc1cccc(CC)c1N | inactive
10 | CC(C)c1nnc2ccc(-c3ocnc3-c3cc(F)ccc3F)cn12 | inactive
11 | Cc1ncc([C@@H](CCCCCCc2ccc3c(n2)NCCC3)CC(=O)O)cn1 | inactive
12 | CCCCCCCC/C=C\CCCCCCCC(=O)OC[C@@H](O)[C@H]1OC[C@H](O)[C@H]1O | inactive
13 | Cn1cc[nH]c1=S | inactive
